Drawing on PubChem BioAssay (EPA / NIEHS), this text covers outcome and AC50 for 40 molecules.

Inconclusive results are not listed. Calls of active or inactive are those of the source. Rule for the calls: active = hit-call score of the fitted dose curve at least 0.9, where 1 is the maximum; inconclusive = response in the unintended direction; inactive = score below 0.9.

This experiment in a line: TOX21_p53_BLA_p5_viability: Viability Assessment in the Tox21 HCT-116 p53 Agonism Beta-lactamase Assay, Phase 5 (AID 2283600). An excerpt:
TOX21_p53_BLA_p5 is a cell-based, single-readout assay that uses HCT116, a human intestinal cell line, […] in a 1536-well plate.TOX21_p53_BLA_p5_viability is an assay readout measuring cellular ATP content and detected with CellTiter-Glo Luciferase-coupled ATP quantitation.TOX21_p53_BLA_p5_viability used a type of viability reporter where loss-of-signal activity can be used to understand changes in the cell viability. Furthermore, this assay endpoint can be referred to as a secondary readout, because this assay has produced multiple assay endpoints where this one serves a viability function. To generalize the intended target to other relatable targets, this assay endpoint is annotated to the cell cycle intended target family, where the subfamily is cytotoxicity.
Thawing Method: Place 14 mL of pre-warmed thaw medium into a 15 mL of conical tub. Remove the vial of cells to be thawed from liquid nitrogen and thaw rapidly by placing at 37C in a water bath with gentle agitation for 1-2 minutes. Decontaminate the vial by wiping with 70% ethanol before opening in a biological safety cabinet. Transfer the vial contents drop-wise into 14 mL of thaw medium in a sterile 15-mL conical tub. Centrifuge cells at 900 rpm for 4 minutes and resuspend in thaw medium. Transfer contents to the T75 tissue culture flask containing Thaw Medium and place flask in a humidified 37C/5% CO2 incubator. Switch to growth medium at first passage.Propagation Method: Aspirate medium, rinse once in DPBS, add 0.25% Trypsin/EDTA and swirl to coat the cell evenly. Add an equal volume of Growth Medium to inactivate Trypsin after 2-3 minutes incubation at 37C. Centrifuge cells at 900 rpm for 4 minutes and resuspend in growth medium. Cell should be passage or fed at least twice a week.Assay Protocol: Harvest cells from culture in growth medium and resuspend in assay medium. 2.2 Dispense 4000 cells/5 uL/well into 1536-well black/clear bottom plates using a Multidrop dispenser. After the cells were incubated at 37C for 5 hours, 23 nL of compounds dissolved in DMSO were transferred to the assay plate by a PinTool resulting in a 217-fold dilution. Incubate the plates for 16 hours at 37C, 5% CO2. Add 1 uL of 6X LiveBLAzer FRET B/G (CCF4-AM) Substrate Mixture to each well using a BioRAPTR dispenser and incubate the plates at room temperature for 2 hours. Measure fluorescence intensity at 460 and 530 nm emission and 405 nm excitation by an Envision detector. Data is expressed as the ratio of 460nm/530nm emissions. Add 4 uL of Cell-titer Glo to each well using BioRAPTR and incubate the plates at room temperature for […]. For cell viability readout that measures cytotoxicity, 4 ul/well of CellTiter-Glo reagent was added into the assay plates using a Flying Reagent Dispenser. After 30 min incubation at room temperature, the luminescence intensity in the plates was measured using a ViewLux plate reader.
With `O=C1c2cccc(O)c2C(=O)c2c(O)cc(CO)cc21`, the molecule was classed as inactive.

For `CCCCOCCOC(=O)COc1nc(Cl)c(Cl)cc1Cl`, the call was inactive.

In the case of `O=C(O)CCCCCCCCCC(=O)O`, the result was inactive.

`C[C@]12C=CC(=O)C=C1CC[C@@H]1[C@@H]2[C@@H](O)C[C@@]2(C)[C@H]1CC[C@]2(O)C(=O)CO`: the molecule was called inactive.

Take `O=C(Oc1ccccc1)c1ccc2ccccc2c1O`: the call was inactive.

In the case of `Cc1ccc(N/N=c2\c(=O)cc/c(=N/Nc3ccc(S(=O)(=O)O)cc3)c2=O)c(C)c1`, the molecule was called inactive.

Consider `CC(=O)Nc1nnc(S(N)(=O)=O)s1`, for which the outcome was inactive.

Take `C=CC(=O)OCCOC(=O)C=C`: the molecule was classed as inactive.

As for `N=c1ccn2c(n1)O[C@H]1[C@H](O)[C@@H](CO)O[C@H]12`, the molecule was classed as inactive.

For `CCOC(=O)c1ccccc1C(=C1C=C(Br)C(=O)C(Br)=C1)c1cc(Br)c(O)c(Br)c1`, the molecule was called inactive.

As to `CCC(C)C=O` (stereo not given), the call was inactive.

With `O=C1CCCCCCCCCCC(=O)OCCO1`, the call was inactive.

In the case of `CC(C)=CCC[C@H](C)CCO`, the molecule was called inactive.

Turning to `COCC(C)N` (stereo not given), the molecule was called inactive.

Turning to `COC(=O)c1c(C)cc(O)c(C)c1O`, the outcome was inactive.

With `Cc1ccc2c(c1)C(=O)c1ccccc1C2=O`, the result was inactive.

As for `O=C(OCC1CCC2OC2C1)C1CCC2OC2C1` (stereo not given), the molecule was classed as inactive.

Turning to `COc1ccc(C(Cl)=C(c2ccc(OC)cc2)c2ccc(OC)cc2)cc1`, the result was inactive.

With `COc1c2ccoc2cc2oc(=O)ccc12`, the call was inactive.

As for `C=C(C)c1cccc(C(C)(C)N=C=O)c1`, the molecule was called inactive.

For the molecule `C=CCOc1c(Br)cc(Br)cc1Br`, the molecule was classed as inactive.

As to `CN(C)c1ccc(C(=N)c2ccc(N(C)C)cc2)cc1`, the outcome was inactive.

As to `C=CCCCCCCCCC(=O)OCCCC`, the molecule was classed as inactive.

Take `CC(=O)Oc1ccc(C(C)=O)cc1`: the molecule was classed as inactive.

Take `C(=CC=Nc1ccccc1)C=CNc1ccccc1`: the outcome was inactive.

In the case of `CNC(=S)NN`, the result was inactive.

As for `O=C1CCCCCCCCCCCCCCCO1`, the outcome was inactive.

For `O=c1[nH]nc(-c2ccc([N+](=O)[O-])o2)o1`, the outcome was inactive.

On to `O=S(=O)(O)c1ccccc1C=Cc1ccc(-c2ccc(C=Cc3ccccc3S(=O)(=O)O)cc2)cc1`, for which the outcome was inactive.

Turning to `CN(C)c1ccc(N=Nc2ccccc2C(=O)O)cc1`, the AC50 was 75.8 µM (active).

Take `NC(=O)NNC(N)=O`: the outcome was inactive.

Consider `O=C(O)c1cc(Cl)cc([N+](=O)[O-])c1Cl`, for which the molecule was called inactive.

`COC(=O)c1ccc2cc(C(=O)OC)ccc2c1`: the molecule was classed as inactive.

Regarding `O=C(Cl)c1cc(C(=O)Cl)cc(C(=O)Cl)c1`, the molecule was classed as inactive.

Turning to `CC(=O)Oc1ccc(C)cc1`, the outcome was inactive.

Take `COc1cc(C)ccc1C(C)C`: the outcome was inactive.

`CC(C)c1ccc2c(c1)CC[C@H]1[C@](C)(CN)CCC[C@]21C`: the AC50 was 63.5 µM (active).

As to `CC(=O)C=CC1C(C)=CCC(C)C1(C)C` (stereo not given), the outcome was inactive.

On to `CC(=O)OCC(=O)[C@@]12N=C(C)O[C@@H]1C[C@H]1[C@@H]3CCC4=CC(=O)C=C[C@]4(C)[C@H]3[C@@H](O)C[C@@]12C`, for which the molecule was called inactive.

Take `CCCCCCCCCCCCCCCCCC#N`: the outcome was inactive.

Broadly, the AC50 is the concentration giving half of the maximal activity seen.
